Columns and labels:
Experiment in all cases: log2 ratio of Biotin-Ahx-Ub-VS probe labelling (fragment/DMSO); higher = less target engagement (more negative = stronger competition), active = hit call of the paper (q ≤ 0.05, log2 ratio ≤ -1)
Settings in all cases: compound concentration: 200 uM; treatment time: 3 h
USP34 = USP34 (UniProt Q70CQ2)
Procedure, shortened: (§1)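 Fragment (200 µM) or vehicle was incubated for 3 h with triplicate HEK293T lysate samples of 495 µg, which were then treated with Biotin-Ahx-Ub-VS at 0.5 µM final for 1 h. Labelled DUBs were enriched on NeutrAvidin, digested with LysC and trypsin, and analysed by diaPASEF LC-MS/MS. Values are average log2 fragment/vehicle ratios from an unpaired t-test on global-median-normalised Spectronaut label-free quantities, using proteins with ≥2 unique peptides.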

USP36 = biological target: T1, USP36 (UniProt Q9P275)
T1 sequence (whole entry): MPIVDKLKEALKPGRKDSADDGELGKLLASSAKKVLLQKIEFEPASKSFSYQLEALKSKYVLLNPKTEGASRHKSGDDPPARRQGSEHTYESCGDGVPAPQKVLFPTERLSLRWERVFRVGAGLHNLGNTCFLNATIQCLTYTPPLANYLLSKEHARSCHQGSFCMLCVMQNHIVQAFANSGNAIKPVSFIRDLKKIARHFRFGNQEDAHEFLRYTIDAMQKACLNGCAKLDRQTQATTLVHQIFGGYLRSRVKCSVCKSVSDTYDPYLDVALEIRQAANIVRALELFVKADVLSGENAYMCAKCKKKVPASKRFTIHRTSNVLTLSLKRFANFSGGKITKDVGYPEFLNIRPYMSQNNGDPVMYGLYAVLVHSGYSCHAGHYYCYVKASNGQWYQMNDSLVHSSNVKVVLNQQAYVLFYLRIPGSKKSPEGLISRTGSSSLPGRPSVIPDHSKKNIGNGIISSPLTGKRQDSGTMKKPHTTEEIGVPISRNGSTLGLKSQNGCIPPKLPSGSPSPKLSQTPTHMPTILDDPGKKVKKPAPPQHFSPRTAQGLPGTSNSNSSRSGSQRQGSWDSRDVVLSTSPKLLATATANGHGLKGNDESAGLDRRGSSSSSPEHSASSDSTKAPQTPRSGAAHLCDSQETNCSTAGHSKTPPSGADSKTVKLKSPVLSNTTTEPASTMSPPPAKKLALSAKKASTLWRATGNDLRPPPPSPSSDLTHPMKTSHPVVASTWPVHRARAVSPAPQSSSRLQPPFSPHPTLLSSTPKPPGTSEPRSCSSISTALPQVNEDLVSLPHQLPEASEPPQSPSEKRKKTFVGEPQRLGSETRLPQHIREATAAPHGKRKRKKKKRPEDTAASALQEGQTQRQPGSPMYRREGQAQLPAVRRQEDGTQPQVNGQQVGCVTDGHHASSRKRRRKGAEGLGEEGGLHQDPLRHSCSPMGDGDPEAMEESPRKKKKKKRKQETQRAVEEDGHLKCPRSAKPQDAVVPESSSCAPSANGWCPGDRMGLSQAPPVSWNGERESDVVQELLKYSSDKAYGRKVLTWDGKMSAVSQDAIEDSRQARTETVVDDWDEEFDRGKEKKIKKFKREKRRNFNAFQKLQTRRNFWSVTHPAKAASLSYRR
Procedure, shortened: as §1

USP38 = biological target: T2, USP38 (UniProt Q8NB14)
T2 sequence (whole entry): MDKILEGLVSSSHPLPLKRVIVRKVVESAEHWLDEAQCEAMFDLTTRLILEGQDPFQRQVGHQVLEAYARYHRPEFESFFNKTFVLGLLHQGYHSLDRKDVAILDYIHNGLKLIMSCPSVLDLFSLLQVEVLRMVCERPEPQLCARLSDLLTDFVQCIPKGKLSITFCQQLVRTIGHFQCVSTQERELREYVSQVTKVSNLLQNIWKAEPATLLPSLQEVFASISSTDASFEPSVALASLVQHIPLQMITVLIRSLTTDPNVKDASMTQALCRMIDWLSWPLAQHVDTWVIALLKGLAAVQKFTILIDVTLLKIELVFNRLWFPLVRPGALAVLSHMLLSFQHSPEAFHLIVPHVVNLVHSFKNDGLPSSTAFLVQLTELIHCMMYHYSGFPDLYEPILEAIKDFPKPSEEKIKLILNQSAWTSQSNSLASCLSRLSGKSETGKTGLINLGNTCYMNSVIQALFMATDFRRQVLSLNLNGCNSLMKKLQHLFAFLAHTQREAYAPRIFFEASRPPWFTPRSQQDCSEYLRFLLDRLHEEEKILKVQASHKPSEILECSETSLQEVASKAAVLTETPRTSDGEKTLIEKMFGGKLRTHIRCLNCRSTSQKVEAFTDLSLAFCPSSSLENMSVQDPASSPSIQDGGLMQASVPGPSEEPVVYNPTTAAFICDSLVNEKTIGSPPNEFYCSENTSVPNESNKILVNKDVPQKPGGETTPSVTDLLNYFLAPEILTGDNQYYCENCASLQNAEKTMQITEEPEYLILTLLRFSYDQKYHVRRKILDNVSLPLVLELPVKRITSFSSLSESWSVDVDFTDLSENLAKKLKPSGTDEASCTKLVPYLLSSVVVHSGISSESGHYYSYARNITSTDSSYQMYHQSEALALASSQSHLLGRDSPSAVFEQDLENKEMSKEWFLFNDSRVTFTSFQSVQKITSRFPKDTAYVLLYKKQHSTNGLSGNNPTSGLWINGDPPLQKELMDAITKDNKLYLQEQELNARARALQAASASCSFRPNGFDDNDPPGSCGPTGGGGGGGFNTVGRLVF
Procedure, shortened: as §1

USP39 = biological target: T3, USP39 (UniProt Q53GS9)
T3 sequence (whole entry): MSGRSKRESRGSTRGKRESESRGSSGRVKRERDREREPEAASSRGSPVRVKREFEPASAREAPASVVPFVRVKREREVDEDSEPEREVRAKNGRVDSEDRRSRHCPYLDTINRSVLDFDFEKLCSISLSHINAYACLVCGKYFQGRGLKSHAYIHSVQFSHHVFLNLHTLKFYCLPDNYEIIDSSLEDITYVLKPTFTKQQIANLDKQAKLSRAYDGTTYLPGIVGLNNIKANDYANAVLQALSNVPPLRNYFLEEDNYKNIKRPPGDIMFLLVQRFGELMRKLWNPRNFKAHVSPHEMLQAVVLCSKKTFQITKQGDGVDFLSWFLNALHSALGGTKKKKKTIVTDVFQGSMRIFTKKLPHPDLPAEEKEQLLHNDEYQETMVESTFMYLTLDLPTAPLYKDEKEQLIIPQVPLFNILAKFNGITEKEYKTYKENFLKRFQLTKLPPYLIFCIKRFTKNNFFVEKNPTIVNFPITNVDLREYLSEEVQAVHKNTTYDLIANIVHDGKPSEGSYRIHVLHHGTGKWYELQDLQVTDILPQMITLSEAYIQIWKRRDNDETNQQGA
Procedure, shortened: as §1

USP4 = biological target: T4, USP4 (UniProt Q13107)
T4 sequence (whole entry): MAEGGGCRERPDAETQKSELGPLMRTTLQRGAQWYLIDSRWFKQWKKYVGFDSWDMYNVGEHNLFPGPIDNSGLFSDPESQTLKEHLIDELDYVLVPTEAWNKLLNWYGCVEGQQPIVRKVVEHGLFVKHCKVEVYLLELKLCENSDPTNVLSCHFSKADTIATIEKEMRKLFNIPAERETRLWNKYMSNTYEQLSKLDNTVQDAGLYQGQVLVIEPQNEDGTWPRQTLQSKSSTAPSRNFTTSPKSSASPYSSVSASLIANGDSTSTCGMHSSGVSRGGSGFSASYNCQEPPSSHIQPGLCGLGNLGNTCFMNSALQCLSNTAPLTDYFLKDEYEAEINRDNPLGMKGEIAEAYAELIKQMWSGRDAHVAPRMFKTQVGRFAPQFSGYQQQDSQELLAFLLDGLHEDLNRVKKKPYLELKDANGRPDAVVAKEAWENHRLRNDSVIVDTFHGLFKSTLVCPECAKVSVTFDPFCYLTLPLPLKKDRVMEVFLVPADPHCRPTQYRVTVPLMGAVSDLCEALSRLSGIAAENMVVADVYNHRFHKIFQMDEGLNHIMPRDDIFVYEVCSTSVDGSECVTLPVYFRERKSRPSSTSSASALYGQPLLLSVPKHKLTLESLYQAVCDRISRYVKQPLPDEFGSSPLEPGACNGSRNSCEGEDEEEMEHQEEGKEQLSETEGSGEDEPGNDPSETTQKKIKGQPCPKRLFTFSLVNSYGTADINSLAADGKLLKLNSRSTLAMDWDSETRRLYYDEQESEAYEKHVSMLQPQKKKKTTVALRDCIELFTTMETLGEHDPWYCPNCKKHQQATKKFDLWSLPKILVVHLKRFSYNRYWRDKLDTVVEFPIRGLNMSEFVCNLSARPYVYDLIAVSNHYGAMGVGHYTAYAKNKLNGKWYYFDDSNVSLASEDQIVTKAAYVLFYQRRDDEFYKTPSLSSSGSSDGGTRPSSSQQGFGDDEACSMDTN
Procedure, shortened: as §1

Measured: log2 ratio of Biotin-Ahx-Ub-VS probe labelling

Sequence of USP34 (Q70CQ2 whole entry, the tested form may be a part): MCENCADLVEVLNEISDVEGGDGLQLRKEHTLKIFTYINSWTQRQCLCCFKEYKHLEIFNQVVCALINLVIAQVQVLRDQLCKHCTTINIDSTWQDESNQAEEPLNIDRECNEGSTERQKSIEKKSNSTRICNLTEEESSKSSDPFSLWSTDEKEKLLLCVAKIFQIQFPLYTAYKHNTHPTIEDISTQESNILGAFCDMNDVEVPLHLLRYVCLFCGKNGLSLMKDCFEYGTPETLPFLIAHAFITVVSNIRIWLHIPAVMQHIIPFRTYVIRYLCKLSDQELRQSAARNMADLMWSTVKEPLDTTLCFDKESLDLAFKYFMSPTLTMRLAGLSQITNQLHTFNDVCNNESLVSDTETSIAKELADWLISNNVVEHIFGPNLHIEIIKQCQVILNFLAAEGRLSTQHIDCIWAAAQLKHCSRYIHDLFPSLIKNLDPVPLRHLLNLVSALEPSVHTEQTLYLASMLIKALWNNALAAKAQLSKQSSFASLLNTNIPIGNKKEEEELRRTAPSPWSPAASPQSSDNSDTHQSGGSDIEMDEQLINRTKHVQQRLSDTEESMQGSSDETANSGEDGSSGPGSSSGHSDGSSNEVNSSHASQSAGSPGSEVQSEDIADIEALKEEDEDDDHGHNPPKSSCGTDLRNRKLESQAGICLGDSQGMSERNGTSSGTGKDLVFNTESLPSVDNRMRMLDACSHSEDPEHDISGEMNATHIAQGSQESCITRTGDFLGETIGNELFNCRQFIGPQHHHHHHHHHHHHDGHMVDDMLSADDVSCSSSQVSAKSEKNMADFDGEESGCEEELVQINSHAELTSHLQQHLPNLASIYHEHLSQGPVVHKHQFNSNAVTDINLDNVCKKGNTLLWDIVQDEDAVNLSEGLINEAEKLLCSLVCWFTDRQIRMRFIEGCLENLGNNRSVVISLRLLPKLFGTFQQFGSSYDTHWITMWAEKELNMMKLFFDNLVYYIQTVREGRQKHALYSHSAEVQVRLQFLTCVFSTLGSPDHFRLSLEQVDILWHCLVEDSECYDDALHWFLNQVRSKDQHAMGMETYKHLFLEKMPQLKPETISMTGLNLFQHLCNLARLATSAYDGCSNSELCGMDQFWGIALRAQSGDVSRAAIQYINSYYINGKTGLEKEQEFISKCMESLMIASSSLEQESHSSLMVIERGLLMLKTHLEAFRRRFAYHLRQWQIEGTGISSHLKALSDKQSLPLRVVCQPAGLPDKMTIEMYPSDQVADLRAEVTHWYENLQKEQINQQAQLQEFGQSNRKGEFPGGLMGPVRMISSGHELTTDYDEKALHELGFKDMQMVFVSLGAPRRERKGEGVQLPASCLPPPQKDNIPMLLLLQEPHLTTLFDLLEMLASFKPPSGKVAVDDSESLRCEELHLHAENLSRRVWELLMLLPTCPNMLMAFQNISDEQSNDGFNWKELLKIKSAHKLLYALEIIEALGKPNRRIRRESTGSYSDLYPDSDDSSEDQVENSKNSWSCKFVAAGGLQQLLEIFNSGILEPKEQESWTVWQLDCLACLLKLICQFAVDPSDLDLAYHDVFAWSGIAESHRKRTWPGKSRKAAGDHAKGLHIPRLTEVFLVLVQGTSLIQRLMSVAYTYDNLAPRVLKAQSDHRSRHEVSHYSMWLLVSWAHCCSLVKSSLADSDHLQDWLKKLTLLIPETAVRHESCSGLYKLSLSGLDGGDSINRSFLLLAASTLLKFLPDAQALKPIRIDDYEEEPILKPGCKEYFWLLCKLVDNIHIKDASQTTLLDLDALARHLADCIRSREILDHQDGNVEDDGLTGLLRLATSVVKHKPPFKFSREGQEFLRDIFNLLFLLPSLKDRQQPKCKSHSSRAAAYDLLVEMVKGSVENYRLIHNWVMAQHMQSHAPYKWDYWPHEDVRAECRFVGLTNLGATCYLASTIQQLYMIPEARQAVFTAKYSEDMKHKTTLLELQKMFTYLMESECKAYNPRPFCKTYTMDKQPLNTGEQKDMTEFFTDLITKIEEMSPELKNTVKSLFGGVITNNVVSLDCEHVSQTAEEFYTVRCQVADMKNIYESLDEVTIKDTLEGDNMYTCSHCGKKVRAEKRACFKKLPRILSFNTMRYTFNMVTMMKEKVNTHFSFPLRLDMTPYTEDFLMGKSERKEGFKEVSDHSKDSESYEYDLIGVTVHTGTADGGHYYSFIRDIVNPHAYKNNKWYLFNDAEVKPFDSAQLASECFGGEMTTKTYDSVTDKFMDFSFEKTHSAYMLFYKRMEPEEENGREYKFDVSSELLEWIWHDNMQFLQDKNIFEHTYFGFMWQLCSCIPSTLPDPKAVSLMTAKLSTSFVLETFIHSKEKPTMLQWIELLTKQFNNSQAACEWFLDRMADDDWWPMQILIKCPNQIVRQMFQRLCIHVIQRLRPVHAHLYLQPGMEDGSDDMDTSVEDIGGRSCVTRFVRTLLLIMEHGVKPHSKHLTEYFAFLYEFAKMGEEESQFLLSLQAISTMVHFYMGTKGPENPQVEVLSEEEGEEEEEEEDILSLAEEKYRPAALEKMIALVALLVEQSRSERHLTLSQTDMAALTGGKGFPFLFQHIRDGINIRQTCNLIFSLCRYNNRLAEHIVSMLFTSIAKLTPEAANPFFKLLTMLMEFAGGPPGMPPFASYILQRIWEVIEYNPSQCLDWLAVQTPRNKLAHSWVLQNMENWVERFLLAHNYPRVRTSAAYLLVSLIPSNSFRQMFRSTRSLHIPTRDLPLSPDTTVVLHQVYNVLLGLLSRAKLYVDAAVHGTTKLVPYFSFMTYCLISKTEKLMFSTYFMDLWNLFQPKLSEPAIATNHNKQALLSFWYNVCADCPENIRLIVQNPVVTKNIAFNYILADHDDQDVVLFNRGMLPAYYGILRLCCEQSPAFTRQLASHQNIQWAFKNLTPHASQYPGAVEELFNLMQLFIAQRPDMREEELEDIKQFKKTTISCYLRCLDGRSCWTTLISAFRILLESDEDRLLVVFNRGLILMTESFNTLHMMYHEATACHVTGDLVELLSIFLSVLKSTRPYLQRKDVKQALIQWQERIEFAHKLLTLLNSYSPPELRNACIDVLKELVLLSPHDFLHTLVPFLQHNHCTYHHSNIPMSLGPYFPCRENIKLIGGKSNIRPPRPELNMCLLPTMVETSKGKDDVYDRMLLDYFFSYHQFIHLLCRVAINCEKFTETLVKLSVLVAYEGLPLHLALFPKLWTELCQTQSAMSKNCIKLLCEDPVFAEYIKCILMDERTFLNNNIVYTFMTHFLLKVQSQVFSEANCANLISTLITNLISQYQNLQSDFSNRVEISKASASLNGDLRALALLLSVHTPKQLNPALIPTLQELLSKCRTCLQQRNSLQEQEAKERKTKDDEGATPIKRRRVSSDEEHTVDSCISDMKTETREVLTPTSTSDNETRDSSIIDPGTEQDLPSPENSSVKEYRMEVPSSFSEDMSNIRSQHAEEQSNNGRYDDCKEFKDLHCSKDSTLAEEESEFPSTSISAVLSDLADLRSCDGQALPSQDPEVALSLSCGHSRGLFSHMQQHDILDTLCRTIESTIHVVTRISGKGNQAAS

O=C(CCl)NCCc1ccc(F)cc1
inactive: USP34 -0.0755 | USP36 0.207 | USP38 0.0565 | USP39 0.108 | USP4 -0.11

Source: the supplement of paper PMC11732987, “Enantioselective OTUD7B fragment discovery through chemoproteomics screening and high-throughput optimisation” (Communications Chemistry, 2025)
